Screens (PubChem)
Hits are enriched below; roughly 22% of the tested compounds scored in any of these assays.
CYP2C9 act – human CYP2C9 activators, primary screen, biochemical, luminescence. activation factor at 5 µM. Cytochrome P450 2C9 (Homo sapiens), P11712. recombinant CYP2C9, luciferin-H conversion; stronger effect = higher value; factor 1 = untreated enzyme, 0 = blocked. actives 1.4% (n = 96,000);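 active means activation factor of 2 or more for CYP2C9 at a 5 µM dose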
Target sequence (P11712 whole entry, looked up): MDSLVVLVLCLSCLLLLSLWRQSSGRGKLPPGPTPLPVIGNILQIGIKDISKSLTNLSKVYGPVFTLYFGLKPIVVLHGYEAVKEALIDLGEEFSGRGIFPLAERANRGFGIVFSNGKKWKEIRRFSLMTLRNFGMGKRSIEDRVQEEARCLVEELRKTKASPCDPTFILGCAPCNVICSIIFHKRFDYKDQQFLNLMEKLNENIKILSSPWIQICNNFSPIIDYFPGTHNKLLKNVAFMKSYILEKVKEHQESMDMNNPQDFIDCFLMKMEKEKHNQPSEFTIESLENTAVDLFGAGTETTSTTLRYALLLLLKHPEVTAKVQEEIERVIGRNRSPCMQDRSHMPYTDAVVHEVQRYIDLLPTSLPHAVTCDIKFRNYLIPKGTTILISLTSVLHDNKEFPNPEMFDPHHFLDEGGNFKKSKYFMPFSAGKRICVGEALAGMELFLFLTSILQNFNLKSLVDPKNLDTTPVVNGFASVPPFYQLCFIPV
CYP2C9 inh – blockers of cytochrome P450 2C9 activity – biochemical, luminescence, ADME assay, primary screen. P11712. actives 20% (n = 96,000). inhibition, % at 5 µM. CYP2C9 Supersomes, luciferin-H conversion;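 active means blocking of liver enzyme CYP2C9 beyond about 50% at 5 µM, limit read from the data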
CYP2C19 act – human CYP2C19 activators, primary screen, biochemical, luminescence; recombinant CYP2C19, luciferin-H EGE luminescence; stronger effect = higher value; 0 = fully inhibited enzyme, 1 = untreated enzyme; 96,000 tested, under 10 active; activation factor at 5 µM; AID 1025, 2008;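 active means activation factor of at least 2 at 5 µM in the primary screen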
Measles CPE – compounds protecting cells from measles virus cytopathic effect, primary screen, measles RdRp inhibitor project, single point, MLSMR library, absorbance. protection (pct of control), % at 4 µM. Measles virus-infected cells, CPE protection. actives 1.5% (n = 140,000). AID 841, 2007; in the data active means protection mostly above about 24%, no sharp cut-off; inactive means mostly below about 26%
CYP2C19 inhib – blockers of cytochrome P450 2C19 activity – biochemical, luminescence, ADME assay, primary screen; P33261; CYP2C19 Supersomes, luciferin-H EGE luminescence, 30 min; actives 21% (n = 96,000); inhibition, % at 5 µM;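 active means CYP2C19 inhibition above a set limit at 5 µM in the primary screen, cut at about 50% in these data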
Hits are given with their value.

Results for CCC(=O)N1N=C(c2c(-c3ccccc3)c3cc(Cl)ccc3[nH]c2=O)CC1c1ccco1 (configuration not stated) ?
Measles CPE: inactive

Results for O=C1COc2ccc(C(=O)CSc3nnc(Cc4cccs4)n3-c3ccccc3)cc2N1 ?
CYP2C9 act: inactive; CYP2C9 inh: 85; CYP2C19 act: inactive; Measles CPE: inactive; CYP2C19 inhib: inactive

How did Cn1nnc2cc(C(=O)N3CCN(c4ccccc4)CC3)ccc21 do in these assays?
CYP2C9 act: inactive; CYP2C9 inh: inactive; CYP2C19 act: inactive; Measles CPE: 43; CYP2C19 inhib: inactive

Results for COc1c(C)cc(Br)cc1C(=O)Nc1cccc(-c2nc3ncccc3o2)c1 ?
CYP2C9 act: inactive; CYP2C9 inh: 54; CYP2C19 act: inactive; Measles CPE: inactive; CYP2C19 inhib: 92

How did CC(C)CNC(=O)COc1ccc2c3c(c(=O)oc2c1)CCC3 do in these assays?
CYP2C9 act: inactive; CYP2C9 inh: 76; CYP2C19 act: inactive; Measles CPE: inactive; CYP2C19 inhib: inactive

What do the screens show for `Cn1c(SCC(=O)N/N=C/c2cccs2)nc2ccccc21`?
CYP2C9 act: 2; CYP2C9 inh: inactive; CYP2C19 act: inactive; Measles CPE: inactive; CYP2C19 inhib: inactive

What do the screens show for `Clc1ccc(C2C3=C(Nc4ncnn42)c2ccccc2CC3)cc1` (configuration not stated)?
CYP2C9 act: inactive; CYP2C9 inh: 69; CYP2C19 act: inactive; Measles CPE: inactive; CYP2C19 inhib: 80

What do the screens show for `CCN(CC)S(=O)(=O)c1ccc(C(=O)OC2CCCCC2CN(C)C)cc1` (configuration not stated)?
CYP2C9 act: inactive; CYP2C9 inh: 50; CYP2C19 act: inactive; Measles CPE: inactive; CYP2C19 inhib: inactive

Results for CCN(CC(=O)Nc1ccc2c(c1)OCO2)Cc1nc2ccccc2c(=O)[nH]1 ?
CYP2C9 act: inactive; CYP2C9 inh: 81; CYP2C19 act: inactive; Measles CPE: inactive; CYP2C19 inhib: 77

What do the screens show for `O=C(CSCc1ccc(F)cc1)Nc1ccc(F)cc1`?
Measles CPE: inactive

Results for CCOCCCNc1ncnc2c1[nH]c1ccccc12 ?
CYP2C9 act: inactive; CYP2C9 inh: inactive; CYP2C19 act: inactive; Measles CPE: inactive; CYP2C19 inhib: 60.3

How did CCOc1cc(C=O)ccc1OS(=O)(=O)c1ccc(NC(C)=O)cc1 do in these assays?
Measles CPE: inactive

Results for NCCc1nnc(SCc2c(F)cccc2Cl)o1 ?
CYP2C9 act: inactive; CYP2C9 inh: 53.4; CYP2C19 act: inactive; Measles CPE: inactive; CYP2C19 inhib: 61.6

What do the screens show for `COc1ccc(CS(=O)(=O)/C(Cl)=C(/Cl)C(=O)Nc2ccc(OC)nc2)cc1`?
CYP2C9 act: inactive; CYP2C9 inh: 68; CYP2C19 act: inactive; Measles CPE: inactive; CYP2C19 inhib: inactive

How did CC(C)OC(=O)CCC(=O)Nc1nc2ccccc2s1 do in these assays?
CYP2C9 act: inactive; CYP2C9 inh: 66.4; CYP2C19 act: inactive; Measles CPE: inactive; CYP2C19 inhib: 81.1

How did COc1ccc(-c2nc(-c3ccccc3)c(-c3cc([N+](=O)[O-])ccc3C)[nH]2)cc1OC do in these assays?
CYP2C9 act: inactive; CYP2C9 inh: inactive; CYP2C19 act: inactive; Measles CPE: inactive; CYP2C19 inhib: inactive

Results for CCN(C(C)=O)N(CC)c1nc(Cl)nc(NC(C)C)n1 ?
Measles CPE: inactive

How did Cc1cccc(Nc2nc(-c3c(C)nc4ccccn34)cs2)c1 do in these assays?
CYP2C9 act: inactive; CYP2C9 inh: 61.2; CYP2C19 act: inactive; Measles CPE: inactive; CYP2C19 inhib: inactive

How did O=c1c(-c2ccnn2-c2ccccc2F)cnc2n1CCS2 do in these assays?
CYP2C9 act: inactive; CYP2C9 inh: inactive; CYP2C19 act: inactive; Measles CPE: inactive; CYP2C19 inhib: 58

Results for N#Cc1c2c(c(N3CCN(c4ccccn4)CC3)n3c1nc1ccccc13)CCC2 ?
CYP2C9 act: inactive; CYP2C9 inh: 54.0; CYP2C19 act: inactive; CYP2C19 inhib: 58.8

Results for COCCCn1c(SCC(=O)NCc2ccccc2)nc2ccccc2c1=O ?
Measles CPE: inactive

Results for CC(C)Cn1c(CCCNC(=O)c2ccc(F)cc2)nc2ccccc21 ?
CYP2C9 act: inactive; CYP2C9 inh: inactive; CYP2C19 act: inactive; Measles CPE: inactive; CYP2C19 inhib: inactive

How did NC(=O)CSc1nnc(-c2cc3ccccc3o2)n1Cc1ccccc1 do in these assays?
CYP2C9 act: inactive; CYP2C9 inh: inactive; CYP2C19 act: inactive; Measles CPE: inactive; CYP2C19 inhib: inactive

What do the screens show for `CC(=O)c1ccc(NC2=C(N3CCOCC3)C(=O)c3ccccc3C2=O)cc1`?
CYP2C9 act: inactive; CYP2C9 inh: inactive; CYP2C19 act: inactive; Measles CPE: inactive; CYP2C19 inhib: 61

What do the screens show for `Cc1cc(C(C)(C)C)oc1C(=O)N(CC(=O)NC1CCCC1)Cc1ccccc1Cl`?
CYP2C9 act: inactive; CYP2C9 inh: 54.2; CYP2C19 act: inactive; Measles CPE: inactive; CYP2C19 inhib: inactive

What do the screens show for `O=C(Cc1ccccc1)Nc1nnc(-c2cccc([N+](=O)[O-])c2)s1`?
Measles CPE: inactive

What do the screens show for `COc1ccc(-c2nnc(SCC(=O)Nc3ccccc3OC)o2)cc1`?
Measles CPE: inactive

Results for CCOC(=O)C(C)Sc1nnc(NC(=O)c2ccc(C)c([N+](=O)[O-])c2)s1 (configuration not stated) ?
Measles CPE: inactive

What do the screens show for `Cc1cccc(-c2c3c(=O)n(C)c(=O)n(C)c3cn2CCO)c1`?
CYP2C9 act: inactive; CYP2C9 inh: inactive; CYP2C19 act: inactive; Measles CPE: inactive; CYP2C19 inhib: inactive

What do the screens show for `O=C(O)c1ccccc1NS(=O)(=O)c1cccc(C(F)(F)F)c1`?
CYP2C9 act: inactive; CYP2C9 inh: 51.3; CYP2C19 act: inactive; Measles CPE: inactive; CYP2C19 inhib: 60.5

What do the screens show for `COc1ccc(NC(=O)CCSc2ccc3ccccc3n2)cc1`?
Measles CPE: inactive

How did Cc1ccccc1N(CC(=O)NC1CCCC1)C(=O)c1oc(C(C)(C)C)cc1C do in these assays?
CYP2C9 act: inactive; CYP2C9 inh: inactive; CYP2C19 act: inactive; Measles CPE: inactive; CYP2C19 inhib: inactive
